Source: the supplement of paper PMC13380429

Test system: Vero E6 infected with SARS-CoV-2
Assay: inhibition of SARS-CoV-2 cytopathic effect; higher = more antiviral protection, active = above 15
Conditions: 48 h

Measured: inhibition of SARS-CoV-2 cytopathic effect

CC(=O)N(CC(O)CO)c1c(I)c(C(=O)NCCO)c(I)c(C(=O)NCC(O)CO)c1I (stereo not given) [ioxilan]
inactive: 1 nM 1.8% | 8.33 nM 0.19% | 100 nM -2.31% | 833.33 nM -1.98% | 10000 nM -0.58%

BrC1C(Br)C(Br)C(Br)C(Br)C1Br (stereo not given) [1,2,3,4,5,6-hexabromocyclohexane]
inactive: 1 nM -2.03% | 8.33 nM -1.15% | 100 nM -1.07% | 833.33 nM -1.96% | 10000 nM 9.07%

O=C(NO)c1cnc(N2CCN(S(=O)(=O)c3ccc4ccccc4c3)CC2)nc1
inactive: 1 nM 1.24% | 8.33 nM 2.59% | 100 nM 2.04% | 833.33 nM -16.4% | 10000 nM -22.6%

CCc1cnc(N2CCC(c3nc(COc4ccc(-n5cnnn5)cc4)cs3)CC2)nc1
inactive: 1 nM 1.55% | 8.33 nM -3.29% | 100 nM -4.15% | 833.33 nM -3.29% | 10000 nM 0.22%

CC(C)(C)NC(=O)N[C@H](C(=O)N1C[C@H]2[C@@H]([C@H]1C(=O)NC(CC1CCC1)C(=O)C(N)=O)C2(C)C)C(C)(C)C (stereo not given in full) [Boceprevir]
inactive: 1 nM 0.22% | 8.33 nM 1.1% | 100 nM -0.28% | 833.33 nM -1.99% | 10000 nM -0.53%

COc1cc(C#N)ccc1S(=O)(=O)Nc1ccc2c(c1)cc(C)c(=O)n2C
inactive: 1 nM -2.94% | 8.33 nM 1.53% | 100 nM 0.3% | 833.33 nM -4.02% | 10000 nM -0.1%

COc1cc(OC)c(OC)cc1C=O [asaraldehyde]
inactive: 1 nM -1.46% | 8.33 nM -1.92% | 100 nM -1.24% | 833.33 nM -1.97% | 10000 nM 0.07%

Cc1noc(NS(=O)(=O)c2ccc(N)cc2)c1C [sulfafurazole]
inactive: 1 nM -0.27% | 8.33 nM -1.19% | 100 nM 0.89% | 833.33 nM -1.49% | 10000 nM 0.12%

CC(C)c1cc(C(=O)N2Cc3ccc(CN4CCN(C)CC4)cc3C2)c(O)cc1O
inactive: 1 nM -1.87% | 8.33 nM -3.96% | 100 nM -5.27% | 833.33 nM -1.1% | 10000 nM 0.31%

O=[N+]([O-])c1cn2c(n1)OC[C@@H](OCc1ccc(-c3ccc(OC(F)(F)F)cc3)nc1)C2
inactive: 1 nM 1.33% | 8.33 nM -0.87% | 100 nM -0.57% | 833.33 nM 4.38% | 10000 nM 0.34%

CC(C)(O)C(=O)N1CCN(c2ccc(C(F)(F)F)c(C3=C(c4c[nH]c5ccccc45)C(=O)NC3=O)c2)CC1
inactive: 1 nM -0.88% | 8.33 nM -0.68% | 100 nM -5.41% | 833.33 nM -0.21% | 10000 nM 4.03%

CC1(C)O[C@H]2CC(=O)OC[C@]23[C@H]2CC[C@@]4(C)[C@H](c5ccoc5)OC(=O)[C@H]5O[C@]54[C@]2(C)C(=O)C[C@@H]13 [limonin]
inactive: 1 nM -0.51% | 8.33 nM -0.42% | 100 nM -2.25% | 833.33 nM -1.69% | 10000 nM -2.49%

COc1ccc2c(OCc3nnc4ccc(-c5ccccc5)nn34)ccnc2c1
inactive: 1 nM 1.19% | 8.33 nM -0.48% | 100 nM 0.42% | 833.33 nM -0.17% | 10000 nM 1.81%

C[C@@]12CCc3occc3[C@H]1CC[C@@]13C[C@@H](CC[C@H]12)[C@@](O)(CO)C3 [cafestol]
inactive: 1 nM -4.07% | 8.33 nM -1.86% | 100 nM 2% | 833.33 nM 2.62% | 10000 nM 1.59%

CC(C)(O)c1ccn2c(-c3ccc(F)c(-c4ccc(F)cc4C#N)c3)cnc2c1F
inactive: 1 nM -0.56% | 8.33 nM 0.82% | 100 nM 0.5% | 833.33 nM -1.01% | 10000 nM -2.58%

COc1cccc(N(C)C(=S)Oc2ccc3c(c2)CCCC3)n1 [liranaftate]
inactive: 1 nM -2.95% | 8.33 nM 1.62% | 100 nM 0.18% | 833.33 nM -0.32% | 10000 nM 1.9%

CC1(C)N=C(N)N=C(N)N1OCCCOc1cc(Cl)c(Cl)cc1Cl
inactive: 1 nM -1.05% | 8.33 nM 0.38% | 100 nM 0.21% | 833.33 nM 0.74% | 10000 nM -2.49%

O=C1c2ccccc2S(=O)(=O)N1CCCCN1CCN(c2ncccn2)CC1 [ipsapirone]
inactive: 1 nM 4.62% | 8.33 nM 2.92% | 100 nM -3.31% | 833.33 nM 1.74% | 10000 nM 0.15%

CC(=O)[C@H]1CC[C@H]2[C@@H]3CC=C4C[C@@H](O)CC[C@]4(C)[C@H]3CC[C@]12C [pregnenolone]
inactive: 1 nM -0.59% | 8.33 nM 3.91% | 100 nM -5.44% | 833.33 nM -1.71% | 10000 nM -3.04%

NC(=O)c1nc(F)cnc1O [Favipiravir]
inactive: 1 nM -0.26% | 8.33 nM 1.4% | 100 nM -0.55% | 833.33 nM 1.38% | 10000 nM -0.22%

N[C@@H](Cc1ccc(O)cc1)C(=O)O [plovamer-acetate]
inactive: 1 nM -8.12% | 8.33 nM -7.1% | 100 nM -9.88% | 833.33 nM -9.04% | 10000 nM -5.19%

OCc1ccccc1O[C@@H]1O[C@H](CO)[C@@H](O)[C@H](O)[C@H]1O [salicin]
inactive: 1 nM 0.33% | 8.33 nM 2.34% | 100 nM 1.75% | 833.33 nM 2.27% | 10000 nM 5.91%

Cc1ccc(NC(=O)c2cccc(C(C)(C)C#N)c2)cc1Nc1ccc2ncn(C)c(=O)c2c1
inactive: 1 nM 1.24% | 8.33 nM 2.77% | 100 nM -0.67% | 833.33 nM -2.75% | 10000 nM -1.17%

CCc1cccc(CC)c1NC(=O)c1nn(C)c2c1CCc1cnc(Nc3ccc(C(=O)NC4CCN(C)CC4)cc3OC(F)(F)F)nc1-2
inactive: 1 nM 1.19% | 8.33 nM 3.71% | 100 nM 1.53% | 833.33 nM 0.13% | 10000 nM 5.39%

COC(=O)[C@@H]1CC2=CC(=O)CC[C@]2(C)[C@@]23O[C@@H]2C[C@@]2(C)[C@@H](CC[C@@]24CCC(=O)O4)[C@H]13 [eplerenone]
inactive: 1 nM 0.06% | 8.33 nM 2.8% | 100 nM 0.3% | 833.33 nM 1.53% | 10000 nM 0.25%

CN(C)CCN(C)CCc1ccc(Cl)c(Cl)c1
inactive: 1 nM -3% | 8.33 nM -0.98% | 100 nM 1.41% | 833.33 nM -3.83% | 10000 nM -3.28%

Cc1ccc(S(=O)(=O)OCC(=O)Nc2ccc(C(=O)O)c(O)c2)cc1 [STAT3-inhibitor-VI]
inactive: 1 nM -0.14% | 8.33 nM -0.23% | 100 nM 0.11% | 833.33 nM -1.76% | 10000 nM 1.39%

NCCNCCNCCN [trientine]
inactive: 1 nM -0.43% | 8.33 nM 2.23% | 100 nM 1.04% | 833.33 nM 2.74% | 10000 nM -1.84%

CN1CC(=O)N=C1NC(=O)Nc1cccc(Cl)c1 [fenobam]
inactive: 1 nM 0.79% | 8.33 nM 2.12% | 100 nM 0.63% | 833.33 nM 1.08% | 10000 nM -0.64%

CCCOc1ccc2[nH]c(NC(=O)OC)nc2c1 [oxibendazole]
inactive: 1 nM -2.12% | 8.33 nM -0.7% | 100 nM -0.63% | 833.33 nM -2.39% | 10000 nM -0.04%

CC(CNC1CCCCC1)OC(=O)c1ccccc1 (stereo not given) [hexylcaine]
inactive: 1 nM 2.92% | 8.33 nM -0.38% | 100 nM -0.1% | 833.33 nM -11% | 10000 nM -2.93%

CCn1c2ccccc2c2cc(CNC)ccc21
inactive: 1 nM 4.22% | 8.33 nM 4.54% | 100 nM -0.29% | 833.33 nM -0.75% | 10000 nM -3.22%

CCCOc1ccc2[nH]cc(C3=CCNCC3)c2n1
inactive: 1 nM 2.78% | 8.33 nM 1.38% | 100 nM -1.41% | 833.33 nM 2.78% | 10000 nM -1.56%

CC(C)(C)c1[nH]cnc1/C=c1\[nH]c(=O)/c(=C/c2ccccc2)[nH]c1=O [plinabulin]
inactive: 1 nM 0.88% | 8.33 nM 3.39% | 100 nM -1.75% | 833.33 nM 0.24% | 10000 nM 2.48%

CC(C)(C)C(=O)OCOP(=O)(COCCn1cnc2c(N)ncnc21)OCOC(=O)C(C)(C)C [adefovir-dipivoxil]
inactive: 1 nM 2.79% | 8.33 nM 1.23% | 100 nM -0.37% | 833.33 nM -2.27% | 10000 nM -3.69%

COc1cc([C@@H]2c3cc4c(cc3[C@@H](O[C@@H]3O[C@@H]5CO[C@@H](c6cccs6)O[C@H]5[C@H](O)[C@H]3O)[C@H]3COC(=O)[C@H]23)OCO4)cc(OC)c1O [teniposide]
inactive: 1 nM 1.37% | 8.33 nM 2.49% | 100 nM 4.69% | 833.33 nM 1.54% | 10000 nM -7.08%

CCNC(=O)c1noc(-c2cc(C(C)C)c(O)cc2O)c1-c1ccc(CN2CCOCC2)cc1
inactive: 1 nM 0.97% | 8.33 nM -0.58% | 100 nM -1.84% | 833.33 nM 0.4% | 10000 nM -4.07%

O=C(O)c1ccc(CN2CCC(CN[C@@H]3C[C@H]3c3ccccc3)CC2)cc1
inactive: 1 nM 0.72% | 8.33 nM 1.52% | 100 nM 1.24% | 833.33 nM 3.6% | 10000 nM 2.94%

OCCOCCN1CCN(C(c2ccccc2)c2ccc(Cl)cc2)CC1 (stereo not given) [hydroxyzine]
inactive: 1 nM 1.41% | 8.33 nM 0.93% | 100 nM 1.56% | 833.33 nM -1.88% | 10000 nM -4.3%
